# Hits are enriched below; roughly 21% of the tested compounds scored in any of these assays.
# Giardia FBPA inh: qHTS Assay for Inhibitors of Fructose-1,6-bisphosphate Aldolase from Giardia Lamblia | hit rate 0.71% among 290,000 | Potency, µM (doses to about 59.6 µM), without a hit: top-dose activity, negative = inhibition, most hits filed as inhibitors | AID 2451, 2010 | A8B2U2 | purified Giardia FBPA; further: potency means the concentration at half of the fitted maximal effect; on the % scale 0 is the no-effect control and ±100 the full control effect; nearly all actives have a fitted effect of over 55% in size
# Target sequence (A8B2U2 whole entry, looked up): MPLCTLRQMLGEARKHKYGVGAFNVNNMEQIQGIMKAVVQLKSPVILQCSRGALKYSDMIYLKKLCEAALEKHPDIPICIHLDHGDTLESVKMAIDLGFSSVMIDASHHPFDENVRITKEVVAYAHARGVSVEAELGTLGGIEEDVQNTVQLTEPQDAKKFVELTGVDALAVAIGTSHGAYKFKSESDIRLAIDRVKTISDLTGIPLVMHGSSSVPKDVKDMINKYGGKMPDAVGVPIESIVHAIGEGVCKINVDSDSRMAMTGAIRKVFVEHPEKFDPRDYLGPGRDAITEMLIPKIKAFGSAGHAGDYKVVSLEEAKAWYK
#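 40 nM FBPA preincubated 10 min at RT with compound (up to 57.5 uM final), then substrate plus GAPDH/TPI/NAD/arsenate coupling and diaphorase/resazurin added. Fluorescence read after 20 min at RT, 525/598 nm.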
# Pf growth 48h: Primary qHTS for delayed death inhibitors of the malarial parasite plastid, 48 hour incubation; P. falciparum luciferase growth in erythrocytes, 48 h; Potency, µM (series often up to 28.7 µM), for inactives: at the top dose activity change, negative = inhibition, hits mostly inhibitors; hit rate 5.9% among 310,000; AID 504832, 2011; further: potency means the concentration at half of the fitted maximal effect; on the % scale 0 is the no-effect control and ±100 the full control effect
#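 Cell-based growth assay: transgenic P. falciparum expressing firefly luciferase, cultured in red cells within RPMI 1640 containing 0.5% w/v Albumax, 24 mM bicarbonate and gentamycin. A drop in luciferase activity indicates inhibition.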
# NS1 function inh: qHTS Assay for Inhibitors of Influenza NS1 Protein Function; Potency, µM (titrated, usually from 46.1 µM), without a hit: top-dose activity, positive = more growth; hit rate 0.4% among 270,000; AID 2326, 2010; calls by dose curve; further: potency means the concentration at half of the fitted maximal effect; actives are rising curves; nearly all actives have a fitted effect of over 50% in size
#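 Growth recovery, yeast-based: influenza A NS1 expressed in S. cerevisiae causes slow growth, and suppressors are detected by OD600. The parent strain without NS1 is used as positive control.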
# Pf growth 96h: Primary qHTS for delayed death inhibitors of the malarial parasite plastid, 96 hour incubation; hit rate 6.9% among 320,000; P. falciparum luciferase reporter growth, 96 h; Potency, µM (top dose mostly 28.7 µM), for inactives: at the highest dose activity change, negative = inhibition, actives largely listed as inhibitors; further: potency means the concentration at half of the fitted maximal effect; on the % scale 0 is the no-effect control and ±100 the full control effect
#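 Cell-based qHTS: luciferase-tagged P. falciparum in erythrocytes (2% hematocrit, 0.05% parasitemia final) incubated with compounds for 96 hours, 37 C, 5% CO2; luciferase detection reagent then added and luminescence measured.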
# Shiga toxin inh: A qHTS for Small Molecule Inhibitors of Shiga Toxin. Vero cells, Shiga toxin protein synthesis inhibition reporter. inhibition, % at 38.7 µM. hit rate 9.2% among 290,000; in the data active means inhibition mostly above about 28%, no sharp cut-off; inactive means mostly below about 43%; further: 0% is about no effect
# Cycloheximide cs: Cycloheximide Counterscreen for Small Molecule Inhibitors of Shiga Toxin; cell reporter, cycloheximide protein synthesis inhibition counterscreen; max response, %; hit rate 12% among 300,000; AID 2314, 2010; in the data active means max response mostly above about 13%, no sharp cut-off; inactive means mostly below about 14%; further: read at 38.3 µM for the half of the compounds with a filed dose; 0% is about no effect
# The depositor's hits bear a star; ? = inconclusive; · = no result given; [ ] = remark or other dose. Unless noted, the call rests on the fitted dose curve; in most records, active means well fitted curve in the direction sought with a large enough effect; inconclusive means small, poorly fitted or top-dose-only effect, or another doubt; inactive means no such curve, though single readings can be large; an effect the other way counts as inactive or inconclusive.
SMILES,Giardia FBPA inh,Pf growth 48h,NS1 function inh,Pf growth 96h,Shiga toxin inh,Cycloheximide cs
N#C[C@H]1CN[C@H](N)N[C@@H]1N,·,·,1%,·,·,·
O=C(NC1CCN(c2ncccn2)CC1)c1ccccc1Cl,16%,-10%,0%,10µM*,1,4
COc1ccc(NC(=O)C(c2ccccc2)N(C)C(=O)c2ccc(=O)[nH]c2)cc1 (configuration not stated),5%,-1%,1%,1µM*,-3,-3
COC(=O)c1c(NC(=O)COC(=O)C2CCC2)sc(C)c1C,·,-28%,·,13%,·,·
CN1CC(=O)N2C(Cc3c([nH]c4ccccc34)[C@H]2c2ccc3c(c2)OCO3)C1=O (some centres not stated),·,-6%,·,?,·,·
CCCCn1c(=N)n(CC(O)COc2ccccc2)c2ccccc21 (configuration not stated),-4%,5.2µM*,-1%,?,-7,-5
c1ccc(C2=Nn3c(Cn4nnc5ccccc54)nnc3SC2)cc1,-20%,-18%,-1%,-16%,-2,-3
CCN(CC)S(=O)(=O)c1ccc(Cl)c(NC(=S)NC(=O)C2CCCC2)c1,·,13µM*,·,?,·,·
Cc1ccc(N/N=C/c2cccnc2)cc1,0%,?,-23%,?,84*,53*
O=C(CCc1nnc(Cc2cccc(C(F)(F)F)c2)o1)NC1CC1,1%,3%,4%,?,15,2
O=C(c1cc(-c2ccc(Cl)cc2)on1)N1CCN(c2ccc(F)cc2)CC1,2%,-8%,0%,?,-7,-2
COc1cc(OC)c(OC)cc1CNC(=O)c1ccc(S(=O)(=O)N2CC(C)OC(C)C2)cc1 (configuration not stated),·,?,·,10µM*,·,·
CN(Cc1ccc(N(C)C)cc1)C(=O)c1cc2ccccc2o1,-4%,28%,0%,66%,68*,28*
COc1cc(CNc2ccc3[nH]c(=O)[nH]c3c2)ccc1OCc1ccc(F)cc1Cl,-5%,14%,3%,19%,31*,14
Cc1ccc(/C=N/NC(=O)NC23CC4CC(CC(C4)C2)C3)o1,-1%,?,1%,?,150*,29*
Cc1ccc(S(=O)(=O)NC(=O)Nc2ncn[nH]2)cc1,·,·,-3%,·,·,·
Fc1ccc(NC(=S)Nc2cccc3cnccc23)cc1,2.8µM*,?,·,?,32,17*
COc1cc(C(=O)Nc2cccc(C)c2C)ccc1OCC(=O)N1CCOCC1,·,15%,·,18%,·,·
C[C@H](NC(=O)c1nc[nH]c1C(=O)N[C@@H](C)C(=O)OC(C)(C)C)C(=O)OCc1ccccc1,-16%,-2%,14%,1%,-2,-2
N#CC(Cc1cccc(CC(C#N)(c2ccccc2)c2ccccc2)c1)(c1ccccc1)c1ccccc1,4%,1.2µM*,?,0.83µM*,5,1
COc1ccc(-c2ocnc2C(=O)NCc2nn(-c3ccccc3)nc2C)cc1,-1%,-6%,0%,6%,7,1
Cc1ccc([N+](=O)[O-])c(C(=O)N/N=C/c2cccs2)c1,-1%,?,-11%,?,48,22*
CC(=O)c1cccc(NC(=S)NCCc2ccc(F)cc2)c1,-3%,1%,4%,35%[1.15 µM],31,10
Cc1ccc(CNS(=O)(=O)c2ccc(CN3C(=O)c4cccnc4C3=O)cc2)o1,·,-8%,-2%,-4%,-3,-1
CC1(C)CC(=O)C2=C(C1)NC(SCC(N)=O)=C(C#N)C21CCCCC1,-12%,?,4%,0.17µM*,10,-1
SMILES,Giardia FBPA inh,Pf growth 48h,NS1 function inh,Pf growth 96h,Shiga toxin inh,Cycloheximide cs
CCCc1ccccc1OCCNC(C)=O,-1%,-16%,5%,8.3µM*,-4,-2
Cc1oc(-c2ccccc2)nc1CS(=O)CC(=O)NC1CCCC1 (configuration not stated),8%,5%,?,?,3,-2
CCCC(=O)Nc1ccc(C(N)=O)cc1,0%,33%,·,50%,3,3
Cc1ccc(-c2nc3c(c(SCC(=O)Nc4cccc(C(=O)O)c4)n2)Cc2cccc(C)c2O3)cc1,·,-12%,·,3%,·,·
CC1CCN(C(=O)CSC2=NS(=O)(=O)c3cc(F)ccc3N2)CC1,·,6%,·,?,·,·
C[C@@H]1C[C@H]2[C@@H]3CCC4=CC(=O)C=C[C@]4(C)[C@@]3(F)[C@@H](O)C[C@]2(C)[C@H]1C(=O)CO,-9%,?,9%,9.3µM*,-13,-2
CCN(CC(=O)NCc1ccc(Cl)cc1)C(=O)c1ccc(C#N)cc1,-9%,-13%,-2%,4%,-2,3
CCN(CC)CCN(Cc1cc2ccc(C)c(C)c2[nH]c1=O)C(=S)NCc1ccco1,-16%,10µM*,5%,?,7,-2
CC1CC(C)CN(C(=O)c2cc3ccccc3o2)C1 (configuration not stated),·,?,·,-81%,·,·
CCOC(=O)c1[nH]c(C)c(C(=O)NCC2CCCO2)c1C (configuration not stated),3%,19%,1%,1%,-3,-3
COC(=O)C(C(C)=O)C1c2ccccc2C=C(C)N1C(=O)OC (configuration not stated),0%[12.9 µM],·,·,·,·,·
C=CCOC(=O)COc1ccc2c(C)c(CC)c(=O)oc2c1,-2%,7%,-45%,?,-5,-2
COc1cccc(/C=C/C(=O)N(C)CC(=O)Nc2ccc(Cl)c(C(F)(F)F)c2)c1,·,6%,·,8%,·,·
COc1ccc(C(=O)NCCn2ccc3ccccc32)cc1,-3%,?,-17%,0%,4,13*
COc1cc(CNc2ccc3[nH]c(=O)[nH]c3c2)ccc1OCc1ccccc1F,-1%,-5%,7%,348%,37*,19*
CCCCc1ccc(NC(=O)CSc2nnc(CNC(=O)c3ccco3)o2)cc1,8%,-3%,12%,?,-4,2
O=C(O)CCc1ccc(-c2ccccc2)o1,-1%,22%,-46%,16%,6,15*
CN1CCSc2ccc(C(=O)Nc3cc(F)ccc3F)cc21,-10%,193%,-7%,334%,81*,54*
O=C(NCc1ccc2c(c1)OCO2)c1cnc2n(c1=O)CCS2,1%,·,-3%,-20%,-18,-5
COC(=O)CNC(c1ccccc1)c1cc(Br)ccc1NC(C)=O (configuration not stated),8%,3%,-2%,0%,-3,-5
O=C(CSc1ncn[nH]1)NCCC(c1ccccc1)c1ccccc1,8%,?,-1%,10µM*,-10,-3
COc1cc(C(=O)NNC(=O)COc2ccc(Cl)cc2)ccc1OCC(=O)N1CCOCC1,·,5%,·,?,·,·
O=C(CCc1ccccc1)NNC(=O)COc1ccccc1Cl,-5%,?,2%,4%,-5,5
N/C(=N\OC(=O)CN1C(=O)c2ccccc2C1=O)c1ccc(Cl)cc1,4%,21%,5%,137%,11,1
